Experimental data taken from the supplement of paper PMC8253809.

How the values were obtained:
Test in all cases: growth inhibition (% activity, log2 RLU normalised to DMSO / staurosporine); higher = more growth inhibition
Settings in all cases: 33 µM
[1] = system: DIPGX29 (H3.3 K27M diffuse intrinsic pontine glioma line)
Summary of the method: (§1)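 For each approved drug, the growth-inhibition value is the replicate median of per-plate normalised CellTiter-Glo data. Luminescence was log2-transformed and expressed as % activity between solvent and positive control wells. Drugs were applied in triplicate at a single final concentration of about 33 μM for 7 days at 37 °C, 5% CO2 to pHGG cell lines and H9-derived neural stem cells.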

[2] = system: DIPGX37 (H3.3 K27M diffuse intrinsic pontine glioma line)
Summary of the method: as §1

[3] = system: DIPGX7 (H3.3 K27M diffuse intrinsic pontine glioma line)
Summary of the method: as §1

[4] = system: DIPGX9 (diffuse intrinsic pontine glioma line)
Summary of the method: as §1

[5] = system: HGGX39 (paediatric high-grade glioma line)
Summary of the method: as §1

[6] = system: HGGX6 (H3.3 G34R paediatric high-grade glioma line)
Summary of the method: as §1

[7] = system: HNSC
Summary of the method: as §1

[8] = system: SUDIPGIV (diffuse intrinsic pontine glioma line)
Summary of the method: as §1

[9] = system: SUDIPGVI (diffuse intrinsic pontine glioma line)
Summary of the method: as §1

[10] = system: SUDIPGXIII (diffuse intrinsic pontine glioma line)
Summary of the method: as §1

SMILES	growth inhibition [1] [%]	growth inhibition [2] [%]	growth inhibition [3] [%]	growth inhibition [4] [%]	growth inhibition [5] [%]	growth inhibition [6] [%]	growth inhibition [7] [%]	growth inhibition [8] [%]	growth inhibition [9] [%]	growth inhibition [10] [%]
O=C(CCCN1CC=C(n2c(=O)[nH]c3ccccc32)CC1)c1ccc(F)cc1	-2.81	-3.22	1.35	-2.63	-0.994	-4.16	3.11	-2.04	-2.84	0.682
O=c1oc2c(O)c(O)cc3c(=O)oc4c(O)c(O)cc1c4c23	1.91	2.55	2.78	2.1	1.54	-1.49	-1.26	-0.815	-0.974	1.4
CNS(=O)(=O)CCc1ccc2[nH]cc(C3CCN(C)CC3)c2c1	0.0879	3.2	0.944	1.8	1.37	-0.244	1.62	1.09	2.79	-1.47
Cc1[nH]c(=O)c(C#N)cc1-c1ccncc1	1.05	4.4	1.37	1.64	3.34	-0.118	3.65	2.63	4.48	-1.25
CS(=O)(=O)c1ccc(C2=C(c3ccccc3)C(=O)OC2)cc1	-1.33	-0.751	-1.9	-1.51	-1.94	-2.78	-3.76	-4.83	-0.628	0.203
COc1cc(C(=O)NC2CCCNC2)cc(OC)c1OC (stereo not given)	0.123	2	0.49	0.203	2.37	-3.35	6.28	1.23	0.918	-1.95
Cn1c(=O)c2c(ncn2CC2OCCO2)n(C)c1=O	0.735	3.27	0.989	0.338	4.64	-0.428	12.2	2.59	1.02	0.38
CCN(CC)CCOC(=O)C(c1ccccc1)c1ccccc1	3.33	2.41	3.35	1.46	2.96	2.47	6.35	0.181	3	-1.28
CN(C)CCN(Cc1cccs1)c1ccccn1	1.96	3.64	1.81	0.429	5.09	1.78	2.78	0.871	3.63	0.391
Cc1cccc(C)c1OCC(=O)N[C@@H](Cc1ccccc1)[C@@H](O)C[C@H](Cc1ccccc1)NC(=O)[C@H](C(C)C)N1CCCNC1=O	-0.115	1.21	-0.846	1.07	-0.0767	1.3	0.148	-2.8	-1.16	-0.606
NNC(=O)c1ccncc1	3.87	-2.25	1.93	0.954	0.333	-0.478	44.1	3.88	-2.88	-0.311
CN1CC(=O)N2[C@H](c3ccc4c(c3)OCO4)c3[nH]c4ccccc4c3C[C@@H]2C1=O	-0.154	2.3	0.64	0.257	2.46	0.71	-0.244	0.899	-1.44	2.73
CN1CCN2c3ccccc3Cc3ccccc3C2C1 (stereo not given)	1.33	-0.487	0.702	-0.0886	2.14	-2.26	2.01	-0.203	-0.707	-2.33
C[C@H]1C[C@H]2[C@@H]3CCC4=CC(=O)C=C[C@]4(C)[C@H]3C(=O)C[C@]2(C)[C@@]1(O)C(=O)CO	-1.49	-0.985	2.72	-1.67	-0.401	-2.95	-1.41	0.457	-9.81	0.862
Cc1c(C(=O)NN2CCCCC2)nn(-c2ccc(Cl)cc2Cl)c1-c1ccc(Cl)cc1	-2.71	-0.227	1.25	-0.743	-1.14	-2.08	11.7	-1.46	-7.47	3.18
Cc1ccc2c(Cl)cc(Cl)c(O)c2n1	8.88	2.78	3.99	8.04	4.68	3.09	46	5.39	5.64	3.89
CCCCCCCCCC(=O)N[C@@H](Cc1c[nH]c2ccccc12)C(=O)N[C@@H](CC(N)=O)C(=O)N[C@@H](CC(=O)O)C(=O)N[C@@H]1C(=O)NCC(=O)N[C@@H](CCCN)C(=O)N[C@@H](CC(=O)O)C(=O)N[C@H](C)C(=O)N[C@@H](CC(=O)O)C(=O)NCC(=O)N[C@H](CO)C(=O)N[C@@H]([C@H](C)CC(=O)O)C(=O)N[C@@H](CC(=O)c2ccccc2N)C(=O)O[C@@H]1C	-2.71	-1.3	-0.801	-2.61	-1.25	-2.93	-6.45	-2.57	-3.09	-1.13
CC/C(=C(\c1ccccc1)c1ccc(OCCN(C)C)cc1)c1ccccc1	7.72	1.28	12.1	3.63	11.1	10.5	21	7.38	5.56	2.99
N#Cc1ccc(C(c2ccc(C#N)cc2)n2cncn2)cc1	-0.88	0.114	-0.157	-0.262	-0.621	-0.866	0.581	-0.66	1.28	1.04
C=C[C@]1(C)C[C@@H](OC(=O)CS[C@@H]2C[C@H]3CC[C@@H](C2)N3C)[C@]2(C)[C@H](C)CC[C@]3(CCC(=O)[C@H]32)[C@@H](C)[C@@H]1O	4.15	2.94	3.25	4.84	11.9	5.9	7.78	12	5.01	5.37
COc1cc2c(cc1OC)C(=O)C(CC1CCN(Cc3ccccc3)CC1)C2 (stereo not given)	4.4	-6.1	3.13	-1.15	-1.59	0.576	9.45	-1.23	-7.35	-4.73
Cc1c(-c2ccccc2)oc2c(C(=O)OCCN3CCCCC3)cccc2c1=O	-0.48	-1.55	0.152	-0.867	0.0272	0.269	-2.8	-0.209	-3.08	-2.91

SMILES	growth inhibition [1] [%]	growth inhibition [2] [%]	growth inhibition [3] [%]	growth inhibition [4] [%]	growth inhibition [5] [%]	growth inhibition [6] [%]	growth inhibition [7] [%]	growth inhibition [8] [%]	growth inhibition [9] [%]	growth inhibition [10] [%]
CN1CCCC(n2nc(Cc3ccc(Cl)cc3)c3ccccc3c2=O)CC1 (stereo not given)	3.68	2.48	4.68	2.54	7.54	3.65	0.14	1.76	0.965	2.09
CC(C(=O)O)c1ccc2c(c1)Cc1cccnc1O2 (stereo not given)	0.469	2.25	2.38	1.73	3.25	2.19	2.91	-1.77	3.45	-1.63
NCC1OC(OC2C(N)CC(N)C(OC3OC(CO)C(O)C(N)C3O)C2O)C(N)C(O)C1O (stereo not given)	-1.38	0.63	0.452	-1.1	1.6	-1.9	30.8	-0.143	-4.48	-1.57
Cc1ccnc2c1NC(=O)c1cccnc1N2C1CC1	0.291	2.43	0.516	-1.16	0.921	-1.94	2	1.95	0.484	0.637
Nc1nnc(-c2cccc(Cl)c2Cl)c(N)n1	-0.42	-0.569	-0.114	-0.0846	0.648	0.473	0.358	-1.97	0.284	0.73
Cc1nc(Nc2ncc(C(=O)Nc3c(C)cccc3Cl)s2)cc(N2CCN(CCO)CC2)n1	8.3	-3.6	2.53	12.4	15.6	10.8	20	-0.76	2.41	2.8
CCN(CC)C(=O)/C(C#N)=C/c1cc(O)c(O)c([N+](=O)[O-])c1	-0.0111	1.83	-1.51	0.533	0.054	-0.625	-2.42	-1.01	-0.299	1.29
O=NN(CCCl)C(=O)NC1CCCCC1	0.207	0.604	3.11	1.74	2.6	0.392	8.64	0.873	2.64	0.32
Cn1c([N+](=O)[O-])cnc1COC(N)=O	0.121	3.86	2.76	0.536	2.55	-0.567	7.72	2.41	2.16	0.864
Cc1cccc(Nc2ccccc2C(=O)O)c1C	-4	-1.52	3.05	-3.62	-3.34	-4.45	9.87	-8.08	-6.14	-0.652
Nc1nc2c(ncn2COCCO)c(=O)[nH]1	-1.73	1.12	1.01	0.254	1.26	-2.13	5.44	-0.972	-0.331	0.201
C[C@]12CC[C@@H]3c4ccc(O)cc4C[C@@H](CCCCCCCCC[S+]([O-])CCCC(F)(F)C(F)(F)F)[C@H]3[C@@H]1CC[C@@H]2O (stereo not given in full)	0.0636	0.16	0.804	-0.923	8.06	-1.09	2	-0.255	-0.348	2.55
CC(=O)Oc1ccc(C(c2ccc(OC(C)=O)cc2)c2ccccn2)cc1	2.78	3.71	5.33	8.29	20.8	3.52	4.99	18.7	3.8	5.98
[Na+].[Na+].[Na+].[O]=[V]([O-])([O-])[O-]	-1.42	0.923	-1.78	0.306	0.285	-0.94	-0.354	-2.76	-0.971	1.36
CC(=O)OCC(=O)[C@@]12OC(C)(C)O[C@@H]1C[C@H]1[C@@H]3C[C@H](F)C4=CC(=O)C=C[C@]4(C)[C@@]3(F)[C@@H](O)C[C@@]12C	0.7	2.1	-1.12	3.42	2.3	-0.607	5.54	-2.88	0.11	2.76
CC(C)CN(C[C@@H](O)[C@H](Cc1ccccc1)NC(=O)O[C@H]1CO[C@H]2OCC[C@H]21)S(=O)(=O)c1ccc(N)cc1	-2.82	-0.683	-0.244	-0.934	-1.58	0.0431	-4.53	-3.11	-1.79	1.1
N=S(=O)(O)Cc1noc2ccccc12	-1.43	-1.83	-1.41	-1.19	-0.682	-1.72	-4.88	-1.71	-4.93	-0.253
CC[C@@H]1C(=O)OC[C@@H]1Cc1cncn1C	-0.467	1.71	-1.24	-1.88	0.217	-0.083	-2.25	-1.63	0.518	-11.1
C#CCN[C@@H]1CCc2ccccc21	1.3	4.12	1.95	1.74	3.31	-0.441	12.3	2.79	1.93	0.598
CNC(=O)c1cc(Oc2ccc(NC(=O)Nc3ccc(Cl)c(C(F)(F)F)c3)c(F)c2)ccn1	4.67	2.29	3.66	2.56	5.15	5.99	39.1	1.19	4.32	59.3
CC(C)NCC(O)c1ccc(O)c(O)c1 (stereo not given)	-3.68	-0.899	-1.64	-0.316	-1.58	0.187	-3.47	-0.959	-4.2	-0.909
